About 83,000 compounds went through this panel and 20% of them were active in at least one assay; those are over-represented in the sample as a whole.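 A percent growth of 40 corresponds to 60% growth inhibition; 0 means no net growth; -100 means all cells died. Active threshold: below 10.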 Values without a mark were called inactive. Activity calls are given as the source filed them.

The record followed here is PubChem BioAssay (NCI).

Common to all, as to assay: NCI-60 one-dose screen, 48 h (100 = growth as untreated, 0 = no growth, -100 = all killed)
What all share (details): 10 µM unless noted

Test [1] concerns HCT-15 colon.
In test [2] the test system is HT29 colon.
Test [3] deals with SNB-75 CNS.
The test system of test [4] is SNB-19 CNS.
Test [5] deals with U251 CNS.
The subject of test [6] is SK-MEL-5 melanoma.
The subject of test [7] is UACC-62 melanoma.
In test [8] the test system is LOX IMVI melanoma.
Test [9] deals with SK-MEL-28 melanoma.
For test [10], the system named is PC-3 prostate.

`CN(CCCCCl)P(=O)(OCc1ccc([N+](=O)[O-])o1)C(F)(F)c1ccc(CC(=O)NC[C@@H](O)/C=C\[C@@H](O)[C@H](CO)Cc2ccccc2)cc1` (some centres undefined): the growth in test [1] is 96.2%; in [2] it was 77%; in test [3] it was 95.4%; in test [4], 102%; in test [5], 93.7%; in test [6] it was 97.1%. In addition, the growth in test [7] was 74.4%; in test [8], 60.4%; in [9], 97.8%.
On to `O=C(COc1cccc(/C=C2\CSc3ccccc3C2=O)c1)Nc1nccs1`, for which the growth in [1] was 75.5%; in [2], 15.9%; in test [3], 22.2%; in [4], 79.5%; in test [5], 41.8%; in test [7] it was 64.1%. For the same compound, the growth in test [8] was -100% (active); in [9], -0.13% (active).
Take `COc1ccc2[nH]cc(-c3noc(C(=O)c4cn(C)c5ccc(F)cc45)n3)c2c1`: the growth in [1] is 94.4%; in test [2], 109%; in [3], 74.6%; in [4], 96%; in test [5] it was 101%; in test [6] it was 92.5%. Moreover, the figures for the growth in test [7], in test [8] and in test [9] were 88.2%, 93.2% and 105%, respectively.
As to `COc1ccc(C(=O)/C=C/c2cccnc2Nc2cc(OC)c(OC)c(OC)c2)cc1`, the growth in test [1] is 18.1%; in [2], 15.1%; in test [3], 21.2%; in test [4] it was 36.3%; in [5] it was 13%; in test [6] it was 43%. The values for the growth in [7], in [8] and in test [9] were 50%, -26% (active) and 71.5%, respectively.
In the case of `COc1cc(-c2ccc3c(c2)NC(=O)/C3=C\c2ccc[nH]2)ccc1O`, the growth in test [1] was 14.1%; in test [2], 18.9%; in test [3], 47.2%; in test [4], 34.8%; in test [5] it was 15.4%; in [6], -27.5% (active). Also, the figures for the growth in [7], in test [8] and in test [9] were 32.2%, -8.36% (active) and 37.5%, respectively.
Turning to `CC(O)CN(CC(C)O)c1ccc2c(c1)Cc1cc([N+](=O)[O-])ccc1-2` (centres undefined), the growth in test [1] is 83.5%; in [2], 103%; in test [3], 87.5%; in test [4], 98.9%; in test [5], 102%; in test [6] it was 103%. The growth in test [7] was 95.7%; in test [8] it was 96.2%; in [9], 109%.
Take `C=C1c2nc3ccccc3n2C=C(c2ccc(Cl)cc2)N1Cc1ccc(OC)cc1`: the growth was 67.3% in test [1]; 88.8% in [2]; 103% in [3]; 79.1% in [4]; 92.8% in test [5]; 72.3% in test [6]. The growth in test [7] is 68%; in test [9] it was 88.9%.
On to `COc1ccc2c(c1)c(-c1nonc1-c1cn(C)c3ccccc13)cn2C`, for which the growth in test [1] is 25.7%; in test [2], 8.38% (active); in [3], -6.82% (active); in test [4] it was 34.9%; in [5], 32.8%; in test [6], 13.3%. Further, the figures for the growth in test [7] and in [9] were 38% and 63.1%, respectively.
On to `COc1ccccc1NS(=O)(=O)c1ccc2oc(SC(C)C)nc2c1`, for which the growth was 125% in [1]; 96.3% in [2]; 102% in test [3]; 93.7% in test [4]; 138% in test [5]; 49.9% in [6]. In addition, the values for the growth in [7] and in test [9] were 59.9% and 115%, respectively.
In the case of `CC(=O)O[C@H]1[C@@H]2OC(=O)C(CSc3ccccc3)[C@@H]2C[C@H]2O[C@]2(C)CC/C=C(\C)CCC[C@@H]1C` (some centres undefined), the growth is 12.8% in test [1]; 19.5% in [2]; 37.1% in test [3]; 68% in test [4]; 51.6% in test [5]; 47% in test [6]. The growth in [7] was 38.3%; in test [9] it was 37.7%.
Turning to `Cn1cc(C(=O)c2nc(-c3c[nH]c4ccccc34)no2)c2ccccc21`, the growth is 25.6% in test [1]; 35.8% in test [2]; 55.6% in [3]; 91.8% in [4]; 92.4% in test [5]; 16.8% in test [6]. Also, the growth in [7] was 60.3%; in test [8] it was 83.9%; in [9], 94%.
With `O=C(Cc1ccccc1Nc1c(Cl)cccc1Cl)NN1C(=O)/C(=C/c2ccc(Br)cc2)SC1=S`, the growth in [1] is 104%; in [2], 109%; in [3] it was 86.4%; in test [4], 105%; in test [5], 102%; in [6] it was 98.6%. In addition, the values for the growth in test [7], in [8] and in test [9] were 101%, 97.5% and 105%, respectively.
`Cc1ccc(NC(=O)/C=C/c2ccccc2)c(C(N)=O)c1`: the growth in [1] was 33.6%; in test [2] it was 14.1%; in test [3], 11.3%; in test [4] it was 40.5%; in test [5], 28.8%; in test [6], 6.05% (active). Besides, the figures for the growth in test [7], in [8] and in test [9] were 44.2%, 51.2% and 33.1%, respectively.
Regarding `O=c1c(F)cn(Cc2ccccc2CCl)c(=O)n1Cc1ccccc1CCl`, the growth in test [1] was -57.6% (active); in [2], -83.7% (active); in test [3], -5.72% (active); in test [4] it was -23% (active); in test [5], -71.6% (active); in [6] it was -100% (active). For the same compound, the figures for the growth in test [7] and in test [9] were -82.6% (active) and -65% (active), respectively.
As to `CC(O)CN1CC(O)=C(c2nc3ccccc3s2)C1=N` (centres undefined), the growth is 158% in test [1]; 104% in test [2]; 99.3% in test [3]; 96.5% in test [4]; 157% in [5]; 105% in [6]. For the same compound, the growth in [7] is 102%; in test [8], 211%; in test [9], 131%.
`COc1ccc(NC2=C(Sc3nc(C)cc(C)n3)C(=O)N(Cc3ccccc3)C2=O)cc1Cl`: the growth is 73.8% [30 µM] in [1]; 60.1% [30 µM] in test [2]; 84.4% [30 µM] in test [3]; 95.4% [30 µM] in test [4]; 86.9% [30 µM] in [5]; 57.9% [30 µM] in test [6]. Also, the growth is 71.5% [30 µM] in test [7], 93.2% [30 µM] in test [8] and 103% [30 µM] in [9].
For the compound `O=C1/C(=C/C(Cl)=C/c2ccccc2)SC(=S)N1CCc1ccc(O)cc1`, the growth in [1] was 2.94% (active); in test [2], 1.54% (active); in test [3], 17.3%; in test [4], 6.88% (active); in test [5] it was -58.3% (active); in test [6], -47.6% (active). The growth was -24.7% (active) in [7], -79.2% (active) in [8] and -26% (active) in test [9].
In the case of `CCCCC(=O)OCC1OC(n2cnc3c(=S)nc[nH]c32)C(OC(=O)CCCC)C1OC(=O)CCCC` (centres undefined), the growth in test [1] was 33.1%; in test [2], 27%; in [3], 51%; in test [4], 64.2%; in test [5], 70.1%; in test [6], 23.3%. The growth in test [7] is 7.37% (active); in test [8], 12.1%; in test [9] it was 85.7%.
On to `C=CCSSC1N=CNc2nc[nH]c21` (centres undefined), for which the growth in test [1] was 52.7%; in test [2], 50.1%; in test [3], 46.9%; in test [4] it was 89.1%; in [5], 70.2%; in test [6] it was 60.7%. Besides, the growth in [7] is 16.8%; in [8], 7.74% (active); in [9] it was 114%.
For `OC(COc1cccc2ccccc12)CN1CCN(c2ccccc2Cl)CC1` (centres undefined), the growth in test [1] is 99%; in test [2] it was 85.7%; in test [3], 86.7%; in [4], 83.4%; in test [5] it was 97.8%; in [6] it was 90.7%. The growth in test [7] was 93.9%; in [8], 92.6%; in test [9], 112%.
As to `CC(C)(C)c1cc(C(C)(C)C)cc(S(=O)(=O)Nc2cc3ccccc3cc2C(=O)NCCN)c1`, the growth in [1] was 38.8%; in test [2], -43.7% (active); in [3], 63.4%; in test [4] it was 68.9%; in test [5] it was -21.8% (active); in [6], 81.1%. Further, the growth in test [7] is 55%; in test [9], -44.9% (active).
Consider `COc1cccc(-c2nc3sccn3c2-c2ccnc(NCCCNS(=O)(=O)c3cccc(F)c3)c2)c1`, for which the growth in test [1] is 13.7%; in test [2], 38.7%; in test [3] it was 29.3%; in test [4], 55%; in test [10], 13.6%; in [6], -31.2% (active). Besides, the growth in test [7] was -32.7% (active); in [8] it was 23.7%; in test [9], 42.6%.
Regarding `N#C/C(=C\c1ccc(-c2cc(C(F)(F)F)ccc2Cl)o1)c1nc(-c2ccco2)cs1`, the growth in test [1] was 103%; in [2] it was 101%; in test [3], 70%; in test [4], 95.2%; in test [10], 99.5%; in test [6], 97.5%. The growth in test [7] was 78.9%; in [8], 99.5%; in test [9], 108%.
Turning to `O=[N+]([O-])c1ccc2c(c1)Cc1cc(F)ccc1-2`, the growth in test [1] was 97.1%; in [2] it was 95.6%; in [3] it was 92.1%; in test [4], 92.5%; in [5], 93.1%; in [6], 86.4%. The growth is 85.2% in test [7], 103% in test [8] and 107% in test [9].
`O=C(COc1ccc(/C=C2\COc3ccccc3C2=O)cc1)Nc1nccs1`: the growth in test [1] is 72.6%; in [2], 39.1%; in test [3] it was 84.6%; in test [4], 88.2%; in test [5], 73%; in test [7] it was 96.4%. The growth in test [8] is 63.2%; in [9], 86.5%.
For `CC(=O)Oc1ccc(Cl)cc1CN(C(C)=O)C1CCCCC1`, the growth in [1] is 101%; in test [2], 107%; in [3], 93.7%; in [4], 95.7%; in test [5] it was 95.9%; in test [6], 101%. The growth was 86.8% in [7] and 106% in test [9].
As for `COC(=O)c1ccc(NC(=O)c2ccc(-c3cccc([N+](=O)[O-])c3)o2)cc1`, the growth in test [1] was 101%; in [2], 103%; in test [3], 82.4%; in test [4] it was 94.4%; in test [5] it was 100%; in test [6], 97.8%. Moreover, the growth in test [7] is 95.5%; in [9], 100%.
`COc1cccc(/C=C2\SC(=Nc3ccc(NC(C)=O)cc3)NC2=O)c1OC`: the growth in [1] was 96.5%; in test [2], 116%; in [3], 67.5%; in test [4] it was 97.7%; in [5] it was 93.1%; in test [6], 96.2%. Further, the growth in [7] is 98%; in [8], 95.7%; in [9], 101%.
For `COc1ccc(C(=S)N2CCN(c3cccc(Cl)c3)CC2)cc1`, the growth was 108% in test [1]; 101% in test [2]; 93.2% in [3]; 101% in test [4]; 112% in test [5]; 130% in test [6]. For the same compound, the growth in [7] is 85.2%; in test [8] it was 103%; in test [9], 103%.
For the compound `COc1ccc(C(=O)COc2ccc(/C=C3\COc4ccc(OC)cc4C3=O)cc2)cc1`, the growth was 77.5% in test [1]; 93% in [2]; 91.7% in test [3]; 101% in [4]; 84.3% in [5]; 74.2% in [6]. In addition, the values for the growth in test [7] and in test [9] were 85.1% and 94.5%, respectively.
